# Experimental data published in PMC8384837, “Expanding the binding specificity for RNA recognition by a PUF domain”.
# Target: PUM1 PUF domain R3-CRV (Homo sapiens, UniProt Q14671 828-1176, Q939V)
# Assay: yeast three-hybrid, YBZ-1, SC-Leu-His + 0.5 mM 3-AT, 4 days
# Conditions: tags: N-Gal4 AD-HA kept; label: inside an RPR1-promoter hybrid RNA with tandem MS2 sites; ssRNA
# How it was run: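 Pumilio-1 PUF domain libraries, randomized at the three base-contacting residues of each repeat, were co-expressed with matching RNA elements from a centromeric plasmid in strain YBZ-1, which carries a LexA–MS2 coat fusion and a HIS3 reporter. Transformants grew for four days on SC-Leu (input) or on SC-Leu-His + 0.5 mM 3-AT (selection), and the repeat regions were PCR-amplified and Illumina-sequenced. The interaction score is the log change in variant frequency from input to selection. That logarithm is base 2, with a pseudocount of 1 where a variant was absent.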
row,Sequence,binding signal
1,GGCUAGAACUAGUGGAUCCCCCGGCGCCCGGCGGCUCGAGCCCGGGUAAGUGUAAGUAGUCUGCAUGCCGCCGGGCGCCAUGCCUGCAGGUCGACUCUAGAAAACAUG,1.31 log2 enrichment (interaction score)
2,GGCUAGAACUAGUGGAUCCCCCGGCGCCCGGCGGCUCGAGCCCGGGUAAGUGUAAAUAGUCUGCAUGCCGCCGGGCGCCAUGCCUGCAGGUCGACUCUAGAAAACAUG,2.9 log2 enrichment (interaction score)
3,GGCUAGAACUAGUGGAUCCCCCGGCGCCCGGCGGCUCGAGCCCGGGUAAGUGUAAUUAGUCUGCAUGCCGCCGGGCGCCAUGCCUGCAGGUCGACUCUAGAAAACAUG,1.05 log2 enrichment (interaction score)
